# Results as given in PMC10313831, “ssDNA accessibility of Rad51 is regulated by orchestrating multiple RPA dynamics”.
# Target: RPA (Rfa1-Rfa2-Rfa3) (Saccharomyces cerevisiae, UniProt P22336;P26754;P26755 1-621;1-273;1-122)
# Experiment: EMSA; 10 nM RPA, 150 mM KCl; 20 mM Tris-HCl pH 7.5, 150 mM KCl (15 mM in Supp. Fig. 1b), 1 mM DTT, 100 ug/mL BSA, 5 nM ssDNA, 30 C 10 min; 4% native gel in 0.2x TBE; high values mean tight binding
# Conditions: protein: recombinant; copies: 1;1;1; label: 5'-32P; ssDNA
# Chain of RPA (Rfa1-Rfa2-Rfa3) (P22336 whole entry, chain 1 of 3): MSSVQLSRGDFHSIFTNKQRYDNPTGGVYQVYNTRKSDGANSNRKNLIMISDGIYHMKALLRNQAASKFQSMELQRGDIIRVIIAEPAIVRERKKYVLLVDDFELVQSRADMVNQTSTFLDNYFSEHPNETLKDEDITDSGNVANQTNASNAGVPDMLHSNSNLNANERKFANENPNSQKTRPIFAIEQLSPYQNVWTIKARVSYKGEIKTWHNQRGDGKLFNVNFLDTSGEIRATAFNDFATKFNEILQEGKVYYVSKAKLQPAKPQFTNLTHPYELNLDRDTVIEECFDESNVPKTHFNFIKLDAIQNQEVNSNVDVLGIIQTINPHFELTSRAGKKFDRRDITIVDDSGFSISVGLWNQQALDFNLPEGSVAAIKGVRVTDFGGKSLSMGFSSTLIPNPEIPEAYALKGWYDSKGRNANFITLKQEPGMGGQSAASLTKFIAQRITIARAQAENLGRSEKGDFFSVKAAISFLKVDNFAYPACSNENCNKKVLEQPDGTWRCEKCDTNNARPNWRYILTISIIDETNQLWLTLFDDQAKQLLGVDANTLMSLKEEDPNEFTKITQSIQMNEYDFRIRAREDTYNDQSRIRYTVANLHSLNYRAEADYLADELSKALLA
# Chain of RPA (Rfa1-Rfa2-Rfa3) (P26754 whole entry, chain 2 of 3): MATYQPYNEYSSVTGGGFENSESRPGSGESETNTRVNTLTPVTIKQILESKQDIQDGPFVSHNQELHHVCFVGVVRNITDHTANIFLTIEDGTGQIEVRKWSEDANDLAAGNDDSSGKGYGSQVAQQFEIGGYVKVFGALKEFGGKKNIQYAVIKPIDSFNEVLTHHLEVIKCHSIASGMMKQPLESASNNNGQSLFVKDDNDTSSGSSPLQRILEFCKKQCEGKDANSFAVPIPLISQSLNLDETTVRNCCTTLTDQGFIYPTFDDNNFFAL
# Chain of RPA (Rfa1-Rfa2-Rfa3) (P26755 whole entry, chain 3 of 3): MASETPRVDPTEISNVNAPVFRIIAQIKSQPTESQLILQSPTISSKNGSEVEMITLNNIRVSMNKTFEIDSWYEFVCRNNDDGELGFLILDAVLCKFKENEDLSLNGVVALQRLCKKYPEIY
row,Sequence,binding signal [% bound]
1,TTTTTTTTTTTTTTTTTT,39.7
2,TTTTTTTTTTTTTT,3.33 ± 2.59
3,TTTTTTTTTT,1.24
